# Source: the supplement of paper PMC10981050
# Several values for one entry are separate records, joined by “and”; a condition that tells them apart may be missing. Identical values can stand only once. Counter-ions that a name gives are not always drawn.
# Tests used:
# Assay in all cases: cell viability relative to vehicle control; higher = less cytotoxic
# Conditions in all cases: 10 µM
# K562 = system: K562
# Procedure, shortened: (§1)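 After removal of identity-inconsistent compounds, the Selleck bioactive, kinase and epigenetic probe libraries were screened on CRISPR-edited mutant clones and isogenic wild-type clones of four leukaemia lines. Plates were 384-well, each well holding 2000 cells in 50 µL medium and receiving a single 10 µM acoustically dispensed dose. CellTiter-Glo luminescence was read 48 h later, after the supernatant was taken off. Genedata Screener was used to express viability as percent of the on-plate vehicle control.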
# MARIMO = system: MARIMO
# Procedure, shortened: as §1
# MOLM14 = system: MOLM14
# Procedure, shortened: as §1
# OCI-AML2 = system: OCI-AML2
# Procedure, shortened: as §1
SMILES,cell viability (K562; SRSF2 genotype: SRSF2 P95H/wt),cell viability (K562; SRSF2 genotype: SRSF2 wt/wt) [%],cell viability (MARIMO; SRSF2 genotype: SRSF2 P95H/wt) [%],cell viability (MARIMO; SRSF2 genotype: SRSF2 wt/wt) [%],cell viability (MOLM14; SRSF2 genotype: SRSF2 P95H/wt) [%],cell viability (MOLM14; SRSF2 genotype: SRSF2 wt/wt) [%],cell viability (OCI-AML2; SRSF2 genotype: P95H/wt) [%],cell viability (OCI-AML2; SRSF2 genotype: wt/wt) [%]
O[C@@H]1CO[C@H]2[C@@H]1OC[C@@H]2O [Isosorbide],102% and 111%,105,107,104,99.6,105,118,99.5
COC(=O)Nc1nc2cc([S+]([O-])c3ccccc3)ccc2[nH]1 (stereo not drawn) [Oxfendazole],50.5% and 57.7%,58.5,55.2,49.4,70.5,70.4,80,78
CC1(C)C(O[C@@H]2OC[C@@H](O)[C@H](O)[C@H]2O)CC[C@]23CC24CC[C@]2(C)[C@@H]([C@@]5(C)CC[C@@H](C(C)(C)O)O5)[C@H](O)C[C@@]2(C)C4C[C@@H](O[C@@H]2O[C@H](CO)[C@@H](O)[C@H](O)[C@H]2O)C13 (stereo partly drawn) [Astragaloside IV],110% and 114%,113,112,102,108,114,116,102
CN(C)c1ccc(C(=O)NCCCCCCC(=O)NO)cc1,1.52% and 16.7%,6.13,6.98,14.2,1.22,0.66,2.92,6.46
Cc1cc(C)nc(O)n1.O=C(Nc1ccc([N+](=O)[O-])cc1)Nc1ccc([N+](=O)[O-])cc1 [Nicarbazin],100% and 101%,110,97,106,103,101,120,97.1
CC/C(=C(/CC)c1ccc(O)cc1)c1ccc(O)cc1 [Diethylstilbestrol],80.1% and 78.1%,78.8,84.5,87.1,75.1,87.8,74.8,81.4
CO[C@H]1/C=C/O[C@@]2(C)Oc3c(C)c(O)c4c(O)c(c(/C=N/N5CCN(C6CCCC6)CC5)c(O)c4c3C2=O)NC(=O)/C(C)=C\C=C\[C@H](C)[C@H](O)[C@@H](C)[C@@H](O)[C@@H](C)[C@H](OC(C)=O)[C@@H]1C [Rifapentine],87.7% and 92.5%,87.4,78.3,109,56.2,67,56.1,57.2
C=C1C[C@@]23CC[C@H]4[C@@](C)(CCC[C@@]4(C)C(=O)O[C@@H]4O[C@H](CO)[C@@H](O)[C@H](O)[C@H]4O)[C@@H]2CC[C@]1(O[C@@H]1O[C@H](CO)[C@@H](O)[C@H](O)[C@H]1O[C@@H]1O[C@H](CO)[C@@H](O)[C@H](O)[C@H]1O)C3 [Stevioside],113% and 107%,113,111,97.4,112,112,108,106
Cc1cnc(C(=O)N[C@H]2CCCCC/C=C\[C@@H]3C[C@@]3(C(=O)NS(=O)(=O)C3CC3)NC(=O)[C@@H]3C[C@@H](Oc4nc5ccccc5c5ccccc45)CN3C2=O)cn1 [Paritaprevir(ABT-450)],98.7% and 91.6%,91.4,106,119,97.8,100,115,114
O=C(Nc1cc(C(F)(F)F)cc(C(F)(F)F)c1)c1cc(Cl)ccc1O,5.29% and 8.22%,5.97,19,18.3,10.3,8.64,2.4,8.72
Cc1c(F)cc(C(=O)NC2CC2)cc1-c1ccc(C(=O)NCC(C)(C)C)cn1 [Losmapimod],92% and 93.7%,97.8,95.7,103,94.1,100,86.7,95.5
c1ccc(NCc2ccc(CNc3ccccn3)cc2)nc1,91.8% and 94.5%,85,89,91.9,87.2,92.9,78.6,84.2
Cc1cc(Cn2cnc3c2CC(C(=O)O)N(C(=O)C(c2ccccc2)c2ccccc2)C3)ccc1N(C)C (stereo not drawn),100% and 97.2%,99.5,102,101,94.9,97.2,100,117
COc1cc2c(cc1OC)[C@H]1C[C@@H](OC(=O)[C@@H](N)C(C)C)[C@H](CC(C)C)CN1CC2 [Valbenazine tosylate],93.2% and 97.7%,101,108,93.9,103,106,97.2,96.9
Cn1cc(C(=O)Nc2ccc3c(c2)OCCO3)c2ccccc2c1=O,88.4% and 81.6%,81.2,80.4,83.5,84.3,82.8,80.3,95.8
CC(C)n1nc(-c2cc3cc(O)ccc3[nH]2)c2c(N)ncnc21 [Torkinib (PP242)],21.2% and 25.5%,21.9,23.1,23,12.8,9.03,9.37,15.1
C=C1CC[C@@H]2[C@](C)(CO)[C@H](O)CC[C@@]2(C)[C@@H]1C/C=C1/C(=O)OC[C@H]1O [Andrographolide],64.7% and 47.9%,59.5,20.5,19.6,11.1,6.73,23.4,22.4
O=C(O)/C=C/c1ccc(O)c(O)c1 [Caffeic acid],99.1% and 100%,94.3,94.2,105,97.7,101,76.2,92.7
CS(=O)(=O)c1ccc(C(=O)Nc2ccc(Cl)c(-c3ccccn3)c2)c(Cl)c1 [Vismodegib (GDC-0449)],93.4% and 96.9%,96.7,101,104,103,104,96,92.9
O=C(Nc1c(Cl)cncc1Cl)c1ccc(OC(F)F)c(OCC2CC2)c1 [Roflumilast (Daxas)],96.8% and 106%,105,116,114,105,109,103,96
CNCC[C@H](Oc1cccc2ccccc12)c1cccs1 [Duloxetine HCl (Cymbalta)],45.7% and 60.1%,54.7,55,61.4,55.9,70.9,46.2,53.5
